HGIII-sPLA2 inh: Inhibits HGIII-sPLA2 liposome hydrolysis, primary screen; inhibition, % at 12.2 µM; AID 743126; Q9NZ20; 0.56% of 370,000 active; QFRET BODIPY PC-A2 liposome hydrolysis, fluorescence;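 active means inhibition above mean plus 3 SD of compounds lying within the high and low control bounds, cut at about 19% in these data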
Target sequence (Q9NZ20 whole entry, looked up): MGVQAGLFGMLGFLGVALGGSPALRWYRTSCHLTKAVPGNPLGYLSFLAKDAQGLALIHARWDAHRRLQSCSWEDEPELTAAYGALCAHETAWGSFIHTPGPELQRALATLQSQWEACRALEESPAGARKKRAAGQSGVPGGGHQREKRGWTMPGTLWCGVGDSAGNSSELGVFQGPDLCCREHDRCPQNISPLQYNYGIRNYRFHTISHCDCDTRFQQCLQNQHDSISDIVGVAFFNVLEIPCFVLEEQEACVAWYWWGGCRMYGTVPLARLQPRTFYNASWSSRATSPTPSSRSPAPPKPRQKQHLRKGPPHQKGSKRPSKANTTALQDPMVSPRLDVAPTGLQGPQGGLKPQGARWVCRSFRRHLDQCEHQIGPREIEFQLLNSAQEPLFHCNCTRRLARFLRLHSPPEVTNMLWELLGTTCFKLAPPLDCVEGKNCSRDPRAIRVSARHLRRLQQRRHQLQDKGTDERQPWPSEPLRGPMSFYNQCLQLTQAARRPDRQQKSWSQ
rCAG RNA binder: r(CAG) repeat RNA binding; TO-PRO-1 dye displacement fluorescence; inhibition, % at 3 µM; 1.3% of 370,000 active; AID 651821;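 active means inhibition above the plate cutoff, the mean of all test compounds on that plate plus 3 SD, cut at about 35% in these data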;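 further: higher means more dye released from RNA so lower well fluorescence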
MsrA inh: bovine MsrA inhibition; purified bovine MsrA, absorbance read-out; inhibition, % at 15.5 µM; 0.75% of 360,000 active; AID 651718; in the data active means inhibition above about 4.5%
bovine MsrA act: activates bovine MsrA enzyme. purified bovine MsrA, absorbance read-out. activation, % at 10.6 µM. 0.3% of 360,000 active; in the data active means activation above about 7.5%
hGIII sPLA2 conf: human GIII-sPLA2 inhibition, confirmation; shares compounds with HGIII-sPLA2 inh; recombinant hGIII-sPLA2, BODIPY PC-A2 QFRET fluorescence; inhibition, % at 12.2 µM; 34% of 2,000 active;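 active means mean inhibition across triplicates above the hit cutoff set in the earlier primary screen, cut at about 19% in these data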
535nm interf: optically interferes with 535nm fluorescence in sPLA2 counter-screen; shares compounds with HGIII-sPLA2 inh; AID 743282; BODIPY FL product fluorescence interference, QFRET; inhibition, % at 12.2 µM; 8.5% of 2,000 active;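 active means average inhibition above the solvent-only control mean plus 3 SD, cut at about 6% in these data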
535nm interf DR: counter-screen for HGIII-sPLA2 inhibitors: 535nm fluorescence interference, dose response; shares compounds with HGIII-sPLA2 inh; BODIPY FL product fluorescence interference, cell-free; IC50, µM; 240 tested, under 10 active;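 active means IC50 at or below 10 µM; inactive means IC50 above 10 µM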
Each line names hits and unclear results; the compound was inactive in the other large screens (follow-up assays come after a bar, where shown). This is a sample that favours compounds with a hit; in the whole collection about 2.8% have one here.

Cn1cccc1CC(=O)NNC(=S)Nc1ccccc1Cl	HGIII-sPLA2 inh 25 | hGIII sPLA2 conf 29 | 535nm interf inactive | 535nm interf DR inactive
O=C(O)c1ccc(C=NNC(=O)c2cc(-c3ccc(Cl)cc3)n[nH]2)cc1	none (no result: MsrA inh, bovine MsrA act)
COc1cc(/C=C2\SC(=Nc3ccccc3)N(CCc3c[nH]c4ccccc34)C2=O)ccc1OC(C)C(=O)O (stereo not drawn)	none
O=CN1CCN(C(=O)c2cc3cc(Cl)ccc3[nH]2)CC1	none
O=C(NNC(=S)Nc1ccc(F)cc1)c1ccccc1OC(F)F	HGIII-sPLA2 inh 21.1 | hGIII sPLA2 conf 26.3 | 535nm interf inactive
Cc1cc(C)c2sc(NNC(=O)C3COc4ccccc4O3)nc2c1 (stereo not drawn)	HGIII-sPLA2 inh 28 | hGIII sPLA2 conf 31 | 535nm interf inactive | 535nm interf DR inactive
Brc1cccc2sc(N3CCCC3)nc12	none
O=S(=O)(Nc1ccc(-c2csc(-c3ccccc3)n2)cc1)c1ccc(F)cc1	none
Cc1ccc(C)c(-n2cc[nH]c2=S)c1	HGIII-sPLA2 inh 20 | hGIII sPLA2 conf inactive | 535nm interf inactive
NNc1nc2c(Cl)c(Cl)ccc2s1	HGIII-sPLA2 inh 23.6 | hGIII sPLA2 conf inactive | 535nm interf 13.4
Cc1cc(N2CCN(c3ccccc3)CC2)n2ncnc2n1	HGIII-sPLA2 inh 93 | hGIII sPLA2 conf inactive | 535nm interf inactive
O=C1CCC(C(=O)NCc2cccnc2)N1 (stereo not drawn)	none
CCCCCC(=O)NNC(=S)NC(=O)c1ccccc1[N+](=O)[O-]	HGIII-sPLA2 inh 21 | hGIII sPLA2 conf 33 | 535nm interf inactive | 535nm interf DR inactive
O=C(NCC(c1ccco1)N1CCCC1)c1ccccc1F (stereo not drawn)	none
CCS(=O)(=O)N1CCCC(C(=O)NCc2cccnc2)C1 (stereo not drawn)	none
O=C1C2CCCN2C(=O)N1CCN1CCN(c2ccccc2)CC1 (stereo not drawn)	none
COC(=O)Cc1[nH]n(-c2nc3ccccc3s2)c(=O)c1C(C)=Nc1ccc(C)cc1	none
Nc1[nH]n(-c2ccccc2)c(=O)c1N=Nc1ccc2c(c1)OCO2	HGIII-sPLA2 inh 21 | hGIII sPLA2 conf 27 | 535nm interf inactive
CCCCOc1ccc(CSC(=N)N)cc1Cl	HGIII-sPLA2 inh 54 | hGIII sPLA2 conf 32 | 535nm interf inactive | 535nm interf DR inactive
COc1cccc(/C=N/c2nc3ccccc3[nH]2)c1O	none
CC(C)c1ccc(-c2nc(N3CCCCC3)[nH]c(=O)c2C#N)cc1	none
COC(=O)C1CN(S(=O)(=O)c2ccc(NC(C)=O)cc2)CCS1 (stereo not drawn)	none
O=C(O)C1CC=CCC1C(=O)N1CCN(c2nc(-c3ccccc3Cl)c3cc(Br)ccc3n2)CC1 (stereo not drawn)	HGIII-sPLA2 inh 24 | hGIII sPLA2 conf inactive | 535nm interf inactive
CCc1ccc(OCCNc2cc(N3CCNC(C)C3)ccc2[N+](=O)[O-])cc1 (stereo not drawn)	HGIII-sPLA2 inh 26 | hGIII sPLA2 conf inactive | 535nm interf inactive
Cc1ccc(C)c(Nc2nn3c(=O)c4ccc(C(=O)NCc5cccnc5)cc4nc3s2)c1	none
CCN1C(=NCCCOC(C)C)N[C@@H](c2ccccc2)[C@H](C(=O)OC)[C@H]1C	HGIII-sPLA2 inh 19 | hGIII sPLA2 conf inactive | 535nm interf inactive
CCN1C[C@@H]2[C@@H]3C(=O)N(C)C(=O)[C@@H]3[C@](CC)(C1=O)N2C(=O)c1ccc(C)cc1	none
CNS(=O)(=O)c1ccc2nc(NC(=O)c3ccc(N4C(=O)CCC4=O)cc3)sc2c1	none
COc1cc(CC(NC(C)=O)C(=O)NC2CCN(c3c(Cc4ccccc4)c(C)nc4ncnn34)CC2)cc(OC)c1 (stereo not drawn)	HGIII-sPLA2 inh 22.0 | hGIII sPLA2 conf inactive | 535nm interf inactive
O=C(N/N=C/c1c(O)ccc2ccccc12)c1ccc(CO)nc1	HGIII-sPLA2 inh 25 | hGIII sPLA2 conf inactive | 535nm interf inactive
O=C(NN=Cc1c(O)ccc2ccccc12)c1ccc2c(c1)OCO2	HGIII-sPLA2 inh 37 | hGIII sPLA2 conf inactive | 535nm interf inactive
CCN(CC)CCn1c(NC(=O)c2ccc(C)cc2)nc2ccccc21	none
CC(C)Oc1ccc(C(=O)Nc2ccccc2N2CCCC2)cc1	none
Oc1ccc(Nc2nc(-c3ccccc3F)nc3ccccc23)cc1	none
Oc1ccccc1/C=N/NC(=S)NC1CC2CCC1C2 (stereo not drawn)	HGIII-sPLA2 inh 28 | hGIII sPLA2 conf inactive | 535nm interf 7.3
CCOc1cc(C2NC(=S)NC(C)=C2C(=O)Nc2ccc(OC)cc2)ccc1O (stereo not drawn)	none
CSc1cccc(NC(=S)N2CCC(N(C)C3CCCC3)CC2)c1	HGIII-sPLA2 inh 19.4 | hGIII sPLA2 conf inactive | 535nm interf inactive
CCOC(=O)c1c(N=CN(C)C)c2cc([N+](=O)[O-])cnc2n1C	none
Cc1ccc(NC(=S)NNC(=O)c2ccccc2OC(F)F)cc1	HGIII-sPLA2 inh 26.0 | hGIII sPLA2 conf 21.3 | 535nm interf inactive
